Compound activity: PubChem BioAssay, National Center for Advancing Translational Sciences (NCATS)
Pf Dd2 growth: qHTS Primary assay for Inhibitors of Plasmodium falciparum Dd2 growth in vitro; P. falciparum Dd2 growth, SYBR Green, 72 h; Potency, µM (titrated, usually from 28.9 µM), inactives show at the highest dose activity, negative = inhibition, most hits filed as inhibitors; 120,000 tested, 4.3% active; AID 1347417, 2020; active = well fitted inhibition curve with a large enough effect;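 also: plate controls were DMSO vehicle for no effect and reference drug for full effect; nearly all actives have a fitted effect of over 65% in size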
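Readout: SYBR Green fluorescence, 485 nm excitation, 535 nm emission, after ~16 h lysis at 37C. Before that, Dd2-infected red cells (2.5% hematocrit) grew 72 h with compound, 29 uM top final concentration.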
* marks the source's active call; other numbers are inactive results; i = inactive; [ ] = dose if it differs, or a comment. The entries come from a sample that favours hits as a whole. Potency is read from the fitted curve at half-maximal effect.

SMILES | Pf Dd2 growth
Cc1ccc(CN2CCCCCCNC(=O)CC2c2ccccc2)s1 (stereo not drawn) | 8.9µM*
O=C(c1ccc2ncccc2c1)N1CCC2(CC1)Nc1ccccc1NC2=O | 8%
O=C1CCC(CCC(=O)N2CCCC2c2ccc(F)cc2)(Cc2cccc3ccccc23)N1 (stereo not drawn) | -13%
COCc1nnc(NC(=O)C2c3ccccc3C(=O)N(CC(C)C)C23CCCCC3)s1 (stereo not drawn) | 3.5µM*
O=C(NC1CCN(c2cc(-c3ccc(F)cc3)[nH]n2)CC1)c1ccc(F)c(Cl)c1 | -8%
CN(C)c1ccc(CN2CCC3(C2)C(=NC2CCCCC2)NC(=O)N3c2cc(F)cc(F)c2)cc1 (stereo not drawn) | 10µM*
Cc1[nH]c2c(F)cccc2c1CC(=O)N(C)Cc1ccc2nsnc2c1 | -1%
C[C@]1(CO)C2CC[C@@H](O)[C@@H](CC(=O)NCc3cccs3)[C@]2(C)CC[C@H]1OC(=O)NC1CCCCC1 (stereo partly drawn) | 11µM*
COc1ccccc1-c1noc(CCc2nc(-c3ccc(C)nn3)no2)n1 | -18%
O=C(NC1CCCC1)c1ccc(CSc2nc3cccnc3n2Cc2ccccc2)cc1 | 13%
CC(C)CCNC(=O)N1CCCC(c2noc(COc3ccccc3F)n2)C1 (stereo not drawn) | i
Cc1cc(C)c(CNC(=O)c2cc(-c3ccccc3C)cc3c2OCCN3C(C)C)c(=O)[nH]1 | -17%
COc1ccc(-c2cnc(Nc3ccc(CN4CCN(C)CC4)cc3)c3c2CCO3)cn1 | 6.3µM*
CCC(=O)N1CCc2cc(Br)cc(S(=O)(=O)N3CCCC(C(=O)NCc4ccc(C)cc4)C3)c21 (stereo not drawn) | i
CCC(=O)NCc1cccnc1Oc1ccccc1OC | 5%
CCCn1cc(S(=O)(=O)c2ccc(C)c(C)c2)c(=O)c2cc(F)c(N3CCCCC3)cc21 | 1%
O=C(NCc1ccc(F)cc1)c1ccc(N2CC3CC(C2)[C@H]2CCCC(=O)N2C3)nc1 (stereo partly drawn) | -2%
COc1cc(=O)n2c(c1C(=O)NC1CCCCCC1)CCCC2 | i
NC(=O)c1cccc(-c2cc(-c3cccnc3)c3cncn3c2)c1 | -4%[44.1 µM]
Cc1noc([C@H]2CCN(C(=O)c3ccc4ccccc4n3)C[C@H]2NC(=O)C2CC2)n1 | i
Cc1ccsc1C(=O)NC1CCN(c2cnn(CC3CC3)c(=O)c2)CC1 | -6%
COc1ccc(N2CCN(C(=O)CN3CCSc4ccccc43)CC2)cc1 | 7%
O=C(NCc1cccc(F)c1)c1ccc2c(c1)CC(=O)N2Cc1ccccc1 | i
Cc1ccc(-c2cn3c(n2)sc2cc(C(=O)NC4CCCCCC4)ccc23)cc1 | 1%
N#Cc1ccc(CN2CCCCCNC(=O)[C@@H]3CCC[C@@H]32)cc1 | -20%
SMILES | Pf Dd2 growth
O=C(CCC[C@@H]1[C@H]2CCCN3CCC[C@@H](CN1C(=O)Nc1ccccc1)[C@@H]23)Nc1ccccc1 | -19%
Cc1ccc(C(=O)N2CCC(C(NC(=O)c3ccccc3C)C(=O)NCC(C)C)CC2)cc1 (stereo not drawn) | 7.9µM*
COc1ccc(-c2nc(C3CC3)nc3c2CCN(Cc2ccccc2)CC3)cc1 | 5µM*
COC1CN(C2CCN(C(=O)Cc3ccccc3)CC2)C12CCOCC2 (stereo not drawn) | i
COCCNC(=O)C(=O)NCC(c1cccnc1)N1CCN(c2ccccc2OC)CC1 (stereo not drawn) | -13%
CCCNC(=O)O[C@@H]1CC[C@]2(C)[C@H](CC[C@@H](O)[C@H]2CC(=O)N2CCCCC2)[C@]1(C)CO | i
COc1ccc(-c2cc(-c3ccc(N4CCOCC4)nc3)cn3cncc23)cc1 | 0.79µM*
Cc1nc2cc(S(=O)(=O)N3CCOCC3)ccc2n1CCNC(=O)C1(C)CC1 | 2%
COCCC1(NC(=O)CCc2ccc(OC)cc2)CCN(C2CCOCC2)CC1 | i
O=C(c1nc2ccccc2[nH]1)N1CCc2c(n(Cc3cccnc3)n(-c3ccccc3)c2=O)C1 | i
CCOc1ccc(C2NC(=O)N(CC3CC3)C3=C2C(=O)OC3)cc1 (stereo not drawn) | -19%
COc1cc(N2CCC(CO)(Cc3ccccc3C(F)(F)F)CC2)ncn1 | -17%
COc1ccccc1-c1noc(-c2nnn3c2COC(c2ccc(C)cc2C)C3)n1 (stereo not drawn) | i
COCCNC(=O)[C@@H]1C[C@@H](O)CN1C1CCN(C(=O)c2ccc(OC)nc2)CC1 | -3%
Cc1cc(C)n(CC(=O)N2CCc3nn(C)c(=O)n3CC2)n1 | 53%
Cc1nc(CNC(=O)c2cn(CCC3CCCCN3)nn2)cc(=O)[nH]1 (stereo not drawn) | 7%
COC[C@@H]1CN(C(=O)c2ccco2)C[C@H]1c1nc(C2CC2)no1 | 0%
Cc1cnc(C(=O)N2CCC(N3C[C@H](O)C[C@H]3C(=O)NC3CCCCC3)CC2)cn1 | 10%
O=C1CC2(CCN(CC3CC3)CC2)Oc2ccccc21 | i
Cc1ccc(Cl)cc1N1CCN(c2ncnc3onc(-c4ccc(F)cc4)c23)CC1 | -12%
CCc1ccc(C(=O)c2cnc3ccc(C)cc3c2S(=O)(=O)c2ccc(OC)cc2)cc1 | 11µM*
CCOC(=O)c1c(NC(=O)CSc2cn(CCNC(=O)c3ccc(OC)cc3)c3ccccc23)sc2c1CCC2 | 13µM*
Cc1ccc(-n2nc3n(c2=O)CCN(C(=O)N(C)C)C3)cc1 | -18%[44.1 µM]
Cc1nn(-c2cccc(Br)c2)c(C)c1[C@@H]1C=C[C@@H](NS(C)(=O)=O)C1 | -3%[44.1 µM]
O=C(Nc1nccs1)c1ccc2c(c1)OCCN(C1CCC1)C2 | 7.9µM*
SMILES | Pf Dd2 growth
CCOc1ccc(-c2nnc(SCC(=O)Nc3ccc(C)cc3C)o2)cc1 | 16%
COc1cccc(CNCC2(CO)C[C@@H](O)[C@@H](O)C2)c1 (stereo partly drawn) | 23%[44.1 µM]
COc1cc2c(cc1OC)C(C[C@H]1CN(C(=O)Nc3cccc(Cl)c3)CC[C@H]1CC(=O)O)=NCC2 | i
O=C(CCNc1c(-c2cccc(F)c2)nc2cnccn12)N1CCCC1 | i
CN(C)Cc1ccc(-c2cc(-c3ccc(=O)[nH]c3)c3cncn3c2)cc1 | 3%[44.1 µM]
O=C(CN1C(=O)NC2(CCS(=O)(=O)CC2)C1=O)Nc1ccc(Cl)cc1F | 9%
OC1(CN2CCC(c3cc(Cc4ccccc4)[nH]n3)CC2)CNCCOC1 (stereo not drawn) | 4%
OC[C@@H]1CNC[C@H]1C1CCN(Cc2ccc(F)c(F)c2)CC1 | 28%
CN1CC(=O)N(C2CCCNCC2)Cc2c1ncnc2N1CCC(O)CC1 (stereo not drawn) | 14%
CCOc1ccc(CN2C(=O)c3ccccc3Sc3ccc(C(=O)NCCCN4CCOCC4)cc32)cc1 | i
O=C(Nc1nc2n(n1)C(c1ccc(F)cc1)C=C(c1ccccc1)N2)c1ccc(Cl)cc1 (stereo not drawn) | 10µM*
Cc1ncccc1Oc1ncnc(-c2cc(N)nc3[nH]ccc23)c1C | -19%
COc1ccc(O[C@H]2COCCN(C(=O)c3cccnc3)C2)cc1 | 3%[44.1 µM]
COCC(=O)NC1CCC12CCN(C(=O)CC1CCCC1)CC2 (stereo not drawn) | -7%
CCc1noc(-c2cn(C3CCN(C(=O)c4ccsc4)CC3)nn2)n1 | i
COCCCNC(=O)C1CCN(c2nn3cc(-c4ccc(F)cc4)nc3s2)CC1 | -4%
Cc1ccccc1NC(=O)CSc1nc2ccc(NC(=O)c3ccccc3)cc2s1 | 14%
COc1cccc(N2CC(C(=O)NCc3cccc(Cl)c3)NC2=O)c1 (stereo not drawn) | -19%
